Assay [1] in a line: inhibitors of TNFa-induced NFkB p65 translocation, primary screen, imaging, HUVEC, MLSMR starter and 10KST1 sets (AID 438;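 active = inhibition above 20% together with a positive visual image hit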;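 also: compound added about 3h40 before a 20 min TNFalpha stimulation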;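 as to inhibition: signal is the nuclear over cytoplasmic p65 intensity ratio per well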). To be noted: HUVEC TNFa-induced p65 nuclear translocation; cell count: measured here: nuclei count (cytotoxicity indicator), at 2.08 µM; inhibition: at 2 µM, stronger effect = higher value, 0% TNFa-plus-vehicle, 100% no-TNFa wells.
The nature of assay [2]: inhibitors of mutant huntingtin aggregation, primary screen, imaging, exon1htt(103Q)mCFP cells, high-content imaging (AID 483).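 Also: compound exposure lasted 3 days before fixation.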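 As to nuclei count: percent of the per-plate median nuclei count of sample wells.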 To be noted: exon1htt(103Q)mCFP cell line, aggregate imaging, at 2 µM; inhibition of aggregation: stronger effect = higher value; nuclei count: measured here: cell count, toxicity.
A short description of assay [3]: inhibitors of E-selectin induction by TNFa, primary screen, imaging, HUVEC, immunofluorescence, MLSMR starter and 10KST1 sets (AID 487;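 active = visually confirmed hit in the image check and inhibition above 20%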;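 as to inhibition: signal is fraction of cell area covered by stained E-selectin grains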;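 as to nuclei count: 100% = median nuclei count of all wells on the same plate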). To be noted: HUVEC TNFalpha-induced E-selectin immunofluorescence imaging, at 2 µM; inhibition: stronger effect = higher value; nuclei count: measured here: cell number, toxicity.
Assay [4] concerns the target Voltage-gated potassium channel subunit beta-2 (Rattus norvegicus) (UniProt P62483). Briefly: KvBeta enzyme negative modulators, primary screen, biochemical, NADPH fluorescence (AID 622;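 active = fluorescence slope higher than the sample average by over 3 SD, cut at about -0.22 in these data, passing the limit was not always enough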;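 also: slope of raw intensity against log time taken from 70 to 1610 s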). To be noted: recombinant KvBeta, 4-cyanobenzaldehyde reduction, at 10 µM, stronger effect = higher value.
Assay [5] has the same target. The assay is described as follows: KvBeta positive modulators, primary screen, biochemical, NADPH fluorescence (AID 623;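 active = NADPH fluorescence slope more negative than the mean of all samples by about 3 SD, 99.7% confidence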;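 also: fluorescence intensity change per second fitted from 20 to 320 s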). To be noted: Recombinant KvBeta, NADPH fluorescence decrease slope, 10 min; at 10 µM; stronger effect = lower value.
For assay [6], the target named is Alpha-2C adrenergic receptor (Homo sapiens) (UniProt P18825). The assay is described as follows: modulators of alpha2C/GIRK thallium flux, primary screen, cell-based, HEK293 alpha2C/GIRK1/2 (AID 624;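 active = fluorescence slope after compound addition differing from the mean of all screened samples at 99.7% confidence, in either direction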;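 also: slope of fluorescence ratio to pre-addition baseline per second over 15 to 24 s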). To be noted: thallium flux BTC fluorescence, at 10 µM, actives lie on both sides.
Alpha-2C adrenergic receptor (Homo sapiens), sequence (P18825 whole entry, looked up): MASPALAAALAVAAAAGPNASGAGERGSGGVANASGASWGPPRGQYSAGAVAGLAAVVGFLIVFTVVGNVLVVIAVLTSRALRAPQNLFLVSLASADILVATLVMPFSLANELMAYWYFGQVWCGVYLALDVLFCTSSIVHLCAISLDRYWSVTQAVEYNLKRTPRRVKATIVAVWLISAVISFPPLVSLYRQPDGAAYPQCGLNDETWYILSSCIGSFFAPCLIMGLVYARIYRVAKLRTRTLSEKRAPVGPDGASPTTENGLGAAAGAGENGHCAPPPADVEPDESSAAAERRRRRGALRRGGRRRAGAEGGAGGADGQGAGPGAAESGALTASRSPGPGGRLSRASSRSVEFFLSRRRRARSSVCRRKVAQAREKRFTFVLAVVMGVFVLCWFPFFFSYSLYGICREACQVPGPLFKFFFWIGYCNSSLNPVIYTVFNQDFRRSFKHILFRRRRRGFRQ
The nature of assay [7]: inhibitors of Sendai virus-induced IRF3 signaling, primary screen, TLR/RLR signaling modifier project, cell-based, Sendai virus stimulus, luciferase, 10K MLSCN set (AID 602276;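 active = inhibition at or above 50% at 10 µM; inactive = inhibition below 50%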;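 also: firefly luciferase from ISG56 promoter only with Renilla not read in this screen; 0% = Sendai virus plus DMSO and 100% = medium plus DMSO without virus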). Conditions: HEK293 RL24 IRF3 luciferase reporter, at 10 µM, stronger effect = higher value.
A short description of assay [8]: inhibitors of poly I:C-induced TLR3 signaling, primary screen, cell-based, poly I:C stimulus, luciferase, 10K MLSCN set (AID 602277;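 active = inhibition of the reporter signal at or above 50%; inactive = inhibition below 50%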). To be noted: HEK293-TLR3 RL24 IRF3 luciferase reporter, at 10 µM, stronger effect = higher value.

Calls of active or inactive are those of the source.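 The calls were made as follows, unless noted: active = visual image review flags a hit and inhibition of aggregation exceeds 20%; inconclusive = visual hit but inhibition at or below 20%; inactive = no hit on visual image review.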

Voltage-gated potassium channel subunit beta-2 (Rattus norvegicus), sequence (P62483 whole entry, looked up): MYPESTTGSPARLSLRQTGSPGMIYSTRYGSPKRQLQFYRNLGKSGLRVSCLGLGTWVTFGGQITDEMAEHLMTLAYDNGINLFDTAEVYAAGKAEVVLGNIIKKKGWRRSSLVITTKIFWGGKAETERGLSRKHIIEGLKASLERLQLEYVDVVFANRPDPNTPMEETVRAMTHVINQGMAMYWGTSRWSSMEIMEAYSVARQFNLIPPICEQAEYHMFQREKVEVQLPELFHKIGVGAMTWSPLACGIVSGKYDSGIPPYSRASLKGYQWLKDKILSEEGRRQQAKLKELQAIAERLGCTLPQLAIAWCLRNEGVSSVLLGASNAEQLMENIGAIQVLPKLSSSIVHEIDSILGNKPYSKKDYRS

As to `CC(CN1CCCCC1)OC(=O)c1ccc2c(c1)OCO2` (centres undefined), the cell count in assay [1] amounted to 639. The inhibition in assay [1] was 4.9% (inactive); in assay [3] it was -45.9% (inactive); in assay [7], 6.1% (inactive); in assay [8], -0.512% (inactive). For the same compound, the inhibition of aggregation in assay [2] is 27.4% (inactive). In addition, the nuclei count in assay [2] came out at 70.8%; in assay [3], 103%. Besides, the fluorescence slope in assay [4] is -0.586 (inactive). For the same compound, the NADPH fluorescence slope in assay [5] is -3.4e-05 (inactive). Besides, the slope in assay [6] was 0.00425 (inactive).
For the compound `COC(=O)c1cc2ccsc2n1CC(=O)Nc1cc(C)cc(C)c1`, in assay [1], the cell count is 510. Moreover, the inhibition in assay [1] is -9.5% (inactive); in assay [3] it was -22.5% (inactive); in assay [7], -21% (inactive); in assay [8] it was -31% (inactive). In assay [2], the inhibition of aggregation is -2.7% (inactive). Moreover, the figures for the nuclei count in assay [2] and in assay [3] were 115% and 109%, respectively. The fluorescence slope in assay [4] is -0.374 (inactive). Further, the NADPH fluorescence slope in assay [5] was 9.4e-06 (inactive). In addition, in assay [6], the slope was 0.0119 (inactive).
In the case of `CC(C)(C)c1cc(NS(=O)(=O)c2ccc3c(c2)OCCO3)on1`, in assay [1], the cell count is 574. Further, the inhibition in assay [1] was -2.4% (inactive); in assay [3], -81.6% (inactive); in assay [7] it was 11.1% (inactive); in assay [8] it was 20.1% (inactive). In assay [2], the inhibition of aggregation is 5.3% (inactive). For the same compound, the nuclei count amounted to 104% in assay [2] and 167% in assay [3]. The fluorescence slope in assay [4] is -0.586 (inactive). The NADPH fluorescence slope in assay [5] is -2.5e-06 (inactive). Further, the slope in assay [6] is 0.0066 (inactive).
On to `CCOc1ccccc1Nc1nnc(SCC(=O)N2CCCC2)s1`, for which the cell count in assay [1] amounted to 655. The inhibition was 1% (inactive) in assay [1], -65.3% (inactive) in assay [3], 4.86% (inactive) in assay [7] and 12.3% (inactive) in assay [8]. Moreover, the inhibition of aggregation in assay [2] is 12.1% (inactive). Further, the nuclei count came to 106% in assay [2] and 100% in assay [3]. Further, in assay [4], the fluorescence slope is -0.609 (inactive). Moreover, in assay [5], the NADPH fluorescence slope was 1.4e-05 (inactive). Moreover, the slope in assay [6] is 0.00607 (inactive).
With `Cc1cc(OCC(O)CN2CCN(CCO)CC2)ccc1C(C)C` (centres undefined), the cell count in assay [1] was 428. Further, the inhibition in assay [1] is -0.5% (inactive); in assay [3], 24% (inactive); in assay [7] it was 9.34% (inactive); in assay [8], 29.3% (inactive). Besides, the inhibition of aggregation in assay [2] is 16.4% (inactive). In addition, the nuclei count in assay [2] came out at 94.9%; in assay [3], 93.2%. For the same compound, the fluorescence slope in assay [4] is -0.439 (inactive). Besides, in assay [5], the NADPH fluorescence slope was -3.1e-05 (inactive). For the same compound, the slope in assay [6] is 0.00431 (inactive).
On to `O=C1NC(c2ccco2)Nc2ccccc21` (centres undefined), for which the cell count in assay [1] stood at 694. In addition, the inhibition was -50% (inactive) in assay [1], -84.8% (inactive) in assay [3], -17.2% (inactive) in assay [7] and 99.3% (active) in assay [8]. Also, the inhibition of aggregation in assay [2] is -23.8% (inactive). The results for the nuclei count in assay [2] and in assay [3] were 102% and 107%, respectively. Moreover, in assay [4], the fluorescence slope was -0.344 (inactive). The NADPH fluorescence slope in assay [5] was 1.4e-05 (inactive). In addition, the slope in assay [6] was 0.00562 (inactive).
Regarding `CCOC(=O)N1CCN(C(=O)COc2cc(=O)n(C)c3ccccc23)CC1`, the cell count in assay [1] turned out to be 341. The inhibition in assay [1] is 1.7% (inactive); in assay [3], 1.7% (inactive); in assay [7], -5.65% (inactive); in assay [8], -23.1% (inactive). In assay [2], the inhibition of aggregation is -0.1% (inactive). For the same compound, the nuclei count in assay [2] was determined as 94.2%; in assay [3], 118%. For the same compound, in assay [4], the fluorescence slope is -0.565 (inactive). Further, the NADPH fluorescence slope in assay [5] was 4.1e-05 (inactive). In assay [6], the slope is 0.00524 (inactive).
Regarding `c1cc(C(c2nnnn2C2CCCC2)N2CCOCC2)ccn1` (centres undefined), the cell count in assay [1] came to 392. The inhibition was -7.3% (inactive) in assay [1], 38.6% (inactive) in assay [3], 18.3% (inactive) in assay [7] and 21.2% (inactive) in assay [8]. The inhibition of aggregation in assay [2] was 27.3% (inactive). Further, the nuclei count in assay [2] was 78.3%; in assay [3], 97.3%. Also, the fluorescence slope in assay [4] is -0.522 (inactive). Moreover, the NADPH fluorescence slope in assay [5] was 2.4e-05 (inactive). Moreover, the slope in assay [6] was 0.00524 (inactive).
`O=C(NS(=O)(=O)c1ccc(NC(=O)C2CCCO2)cc1)c1ccccc1` (centres undefined): the cell count in assay [1] stood at 577. Moreover, the inhibition in assay [1] is -6% (inactive); in assay [3] it was -46.8% (inactive); in assay [7] it was 11.4% (inactive); in assay [8] it was 17.7% (inactive). Further, in assay [2], the inhibition of aggregation was 2.1% (inactive). The nuclei count is 110% in assay [2] and 125% in assay [3]. In addition, in assay [4], the fluorescence slope is -0.328 (inactive). Moreover, the NADPH fluorescence slope in assay [5] is -5.2e-05 (inactive). Besides, the slope in assay [6] was 0.00463 (inactive).

For the origin of these results see PubChem BioAssay.
